Source: PubChem BioAssay
Rows were chosen to be rich in hits. Some 6.6% of all compounds tested hit in one or more screens of this group.
RGS4 inhibitor – Inhibitors of Regulator of G Protein Signaling (RGS) 4: qHTS | Regulator of G-protein signaling 4 (Homo sapiens), P49798 | Transcreener GDP fluorescence polarization, RGS4-accelerated GTP hydrolysis | Potency, µM (series often up to 114 µM), without a hit: top-dose activity change, negative = inhibition, hits mostly inhibitors | 0.039% of 390,000 active; further: on the % scale 0 is the no-effect control and ±100 the full control effect; nearly all actives have a fitted effect of over 75% in size
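MLSMR compounds (23 nl, pin-transferred) preincubated 10 min at room temperature with a 500nM (2x) first reagent, then RGS4 at 900nM (2x) plus Transcreener GDP mix added; fluorescence polarization (620/688 nm) read before and after 90 min at 30 °C.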
SW480 rerep – A quantitative high throughput screen for small molecules that induce DNA re-replication in SW480 colon adenocarcinoma cells | SW480 DNA re-replication, Hoechst DNA content imaging, 48 h | Potency, µM (titrated, usually from 46.1 µM), for the others: at the highest dose re-replication activation, usual class: activators | 1.8% of 340,000 active; further: % of control where 0% means no effect; nearly all actives have a fitted effect of over 55% in size
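Quantitative HTS format with DMSO vehicle controls; 48 hr drug incubation at 37 C, then 40 min Hoechst staining and scanning imager measurement at 405 nm excitation.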
KB-V1 MDR tox – qHTS assay for MDR1-selective chemotherapeutics: Primary screen using the drug-selected MDR subline cells KB-V1 | KB-V1 MDR cells viability, CellTiter-Glo, 72 h | Potency, µM (doses to about 46.1 µM), usual class: cytotoxic | 3.4% of 400,000 active | AID 1347076, 2019; further: on the % scale 0 is the no-effect control and ±100 the full control effect; nearly all actives have a fitted effect of over 60% in size
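Luminescent ATP read-out (CellTiter-Glo, 10 min) measures survival of drug-selected KB-V1 MDR cells after 72 h, 37 degrees C compound exposure. Medium: phenol-red-free DMEM, 10% FBS. Values from fitted concentration-response curves.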
MCF10A rerep – A quantitative high throughput screen for small molecules that induce DNA re-replication in MCF 10a normal breast cells. 2.9% of 350,000 active. MCF 10A DNA re-replication, Hoechst nuclear intensity, 48 h. Potency, µM (top dose mostly 46.1 µM), without a hit: at the highest dose activity, positive = re-replication, usual class: activators. AID 624296, 2012; further: % of control where 0% means no effect; nearly all actives have a fitted effect of over 50% in size
PTAP TSG101 blk – qHTS Assay for Iinhibitors of HIV-1 Budding by Blocking the Interaction of PTAP/TSG101; Tumor susceptibility gene 101 protein (Homo sapiens), Q99816; Fluorescence polarization, FITC-PTAP peptide / Tsg101 binding; Potency, µM (highest dose often 115 µM), for the others: at the top dose activity change, negative = inhibition, actives largely listed as inhibitors; 340,000 tested, under 10 active; active means well fitted inhibition curve with a large enough effect in the main read-out, with a control signal flat, not every such curve was filed as active; inconclusive means small, poorly fitted or top-dose-only effect, or effect the other way, or a change in a side signal; inactive means no such curve, though single readings can be large or run the other way; further: % of control where 0% means no effect
Target sequence (Q99816 whole entry, looked up): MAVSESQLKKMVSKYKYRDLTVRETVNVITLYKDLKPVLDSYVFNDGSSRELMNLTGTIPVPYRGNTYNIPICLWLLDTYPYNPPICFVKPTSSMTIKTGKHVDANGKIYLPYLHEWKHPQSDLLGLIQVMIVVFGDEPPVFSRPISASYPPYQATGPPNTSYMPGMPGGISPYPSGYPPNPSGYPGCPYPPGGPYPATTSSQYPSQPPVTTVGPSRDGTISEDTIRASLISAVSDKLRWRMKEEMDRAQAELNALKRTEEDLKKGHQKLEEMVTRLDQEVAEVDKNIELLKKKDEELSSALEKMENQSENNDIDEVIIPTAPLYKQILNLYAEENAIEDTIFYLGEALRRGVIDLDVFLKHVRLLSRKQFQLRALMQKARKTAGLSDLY
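Fluorescence polarization binding of Tsg101 binding domain (10 uM final) to FITC-labeled PTAP peptide (50 nM final) in HEPES pH 7.5 buffer with NaCl, Tween 20, EDTA, TCEP. Compounds added before peptide; binding 20 min at RT.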
KB-3-1 cytotox – qHTS assay for MDR1-selective chemotherapeutics: Primary screen using the parental adenocarcinoma cell KB-3-1. KB-3-1 viability, CellTiter-Glo ATP luminescence, 72 h. Potency, µM (series often up to 46.1 µM), most hits filed as cytotoxic. 1.4% of 400,000 active. AID 1347075, 2019; further: on the % scale 0 is the no-effect control and ±100 the full control effect; nearly all actives have a fitted effect of over 60% in size
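KB-3-1 cells, DMEM (no phenol red) + 10% FBS; compound by pin transfer, 72 h, 37 °C. Readout: CellTiter-Glo luminescence after 10 min. Data normalized, curve-fitted.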
* marks the source's active call; other numbers are inactive results; i = inactive; ? = inconclusive; nt = not tested or not shown. Unless noted, the call rests on the fitted dose curve; in most records, active means well fitted curve in the direction sought with a large enough effect; inconclusive means small, poorly fitted or top-dose-only effect, or another doubt; inactive means no such curve, though single readings can be large; an effect the other way counts as inactive or inconclusive. Potency means the concentration at half of the fitted maximal effect.

SMILES | RGS4 inhibitor | SW480 rerep | KB-V1 MDR tox | MCF10A rerep | PTAP TSG101 blk | KB-3-1 cytotox
COc1ccc(C2CC(C)(c3ccc(OC)cc3)Nc3ccccc3N2)cc1 (stereo not given) | -3% | ? | ? | ? | 2% | 21µM*
N#Cc1ccc(NS(=O)(=O)c2ccc3c(c2)CCC(=O)N3)cc1 | nt | nt | ? | nt | nt | i
CCCSC1=NC2(CCN(C(=O)NC3CCCCC3)CC2)N=C1c1ccc(OC)cc1 | 4% | nt | i | nt | nt | i
Cc1ccc(S(=O)(=O)Nc2ccc3c(c2)nc(CCN2CCN(c4ccccn4)CC2)n3C)cc1 | 1% | 1µM* | i | -4% | -2% | i
CCOc1ccc2[nH]c(=O)c(CN(Cc3ccco3)C(=O)c3ccc(Br)cc3)cc2c1 | -40% | ? | 23µM* | 16µM* | -6% | ?
COC(=O)C1=CN(c2ccc(Oc3ccccc3)cc2)C(N)=C(C#N)C1c1cccc(F)c1 (stereo not given) | nt | nt | i | nt | nt | i
Cc1ccc(C)c(NS(=O)(=O)c2cc(C(=O)Nc3cccc(N(C)S(C)(=O)=O)c3)ccc2C)c1 | 23% | -1% | ? | ? | -10% | ?
COc1cccc(C(=O)Nc2cccc(-c3nc4ncccn4c3C)c2)c1 | 6% | nt | nt | nt | nt | nt
Clc1ccc(CN2C3=NCCN3c3ccccc32)cc1Cl | -19% | ? | 21µM* | 10% | -1% | i
CCCn1c(SCC(=O)N(C)C2CCS(=O)(=O)C2)nc2sc3c(c2c1=O)CCC3 (stereo not given) | -46% | 18µM* | 23µM* | 11% | 2% | i
Cn1c(=O)c(C(=O)NC2CCCCCCC2)c(O)c2ccccc21 | 21% | -2% | 21µM* | 0% | 0% | i
O=C(CCCn1c(=O)c2cccn2c2ccccc21)Nc1cccc(Cl)c1 | 10% | nt | nt | nt | nt | nt
Oc1ccc(N2CCN(c3ccnc4cc(Cl)ccc34)CC2)cc1 | -30% | ? | 15µM* | ? | -3% | 16µM*
Cc1[nH]c2ccc(C(=O)NC3CCCC3)cc2c1C | 6% | 2.6µM* | i | 6% | -4% | i
Cc1cc(C)c2sc(NNC(=O)c3ccc(S(=O)(=O)N4CCc5ccccc5C4)cc3)nc2c1 | 8% | 5.2µM* | i | ? | -8% | ?
S=C(NN=C(c1ccccc1)c1ccccn1)N(Cc1ccccn1)Cc1ccccn1 | ? | ? | i | ? | -6% | ?
Cc1ccccc1NC(=O)C1CCC(CNS(=O)(=O)c2ccc3c(c2)C(C)(C)C(=O)N3C)CC1 (stereo not given) | -46% | nt | i | nt | nt | i
COc1ccc2oc(=O)cc(-c3cc4cccc(OC)c4o3)c2c1 | 0% | 1% | i | -3% | -3% | i
COc1ccc(NC(C)=O)cc1NC(=O)C1(c2cccs2)CCOCC1 | 16% | nt | i | nt | nt | i
COc1cc(NC(=O)c2ccccc2F)ccc1NC(=O)c1cc2ccccc2o1 | -6% | ? | i | 2.3µM* | -2% | i
O=C(OCC(=O)N1CCc2ccccc21)c1c2c(nc3ccccc13)CCCC2 | 4% | 10% | 9.2µM* | ? | -4% | ?
CCN(CC)C(=O)C1CCN(Cc2ccc(Br)cc2)CC1 | 3% | 13% | 18µM* | 6% | 0% | i
Cc1nn(-c2ccc(N3CCCC3)nn2)c(C)c1CCC(=O)NCc1ccc(F)cc1 | -19% | nt | nt | nt | nt | nt
